# From the supplement of paper PMC11732987, “Enantioselective OTUD7B fragment discovery through chemoproteomics screening and high-throughput optimisation” (Communications Chemistry, 2025)
# Values without a mark were called inactive.
# What was measured:
# Experiment in all cases: log2 ratio of Biotin-Ahx-Ub-VS probe labelling (compound/DMSO); higher = less target engagement, active = hit call of the paper (q ≤ 0.05, log2 ratio ≤ -1)
# Details in all cases: treatment time: 3 h
# [1] = compound: ClCC(=O)NC1CCCc2ccccc12
# Outline: (§1)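 HEK293T lysate (495 µg per sample, in Tris/CHAPS/IGEPAL buffer with protease inhibitors) was treated in triplicate with compound at 50 or 200 µM or with DMSO for 3 h. It was then treated with Biotin-Ahx-Ub-VS (0.5 µM final) for 1 h. Labelled DUBs were NeutrAvidin-enriched, digested with LysC and trypsin, and run by diaPASEF LC-MS/MS. Median-normalised label-free quantities gave average log2 ratios compound/DMSO by unpaired t-test, using proteins with ≥2 unique peptides.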
# [2] = compound: ClCC(=O)NC1CCOc2ccc(Cl)cc12
# Outline: as §1
# [3] = compound: ClCC(=O)NC1CCSc2ccccc12
# Outline: as §1
# [4] = compound: ClCC(=O)N[C@H]1CCCc2ccccc12
# Outline: as §1
# [5] = compound: Fc1ccc(N2CCN(c3nc4c(CN(C(CCl)=O)CC4)cn3)CC2)cc1.Cl.Cl
# Outline: as §1
# Chain of UniProt Q93009 (Q93009 whole entry, looked up): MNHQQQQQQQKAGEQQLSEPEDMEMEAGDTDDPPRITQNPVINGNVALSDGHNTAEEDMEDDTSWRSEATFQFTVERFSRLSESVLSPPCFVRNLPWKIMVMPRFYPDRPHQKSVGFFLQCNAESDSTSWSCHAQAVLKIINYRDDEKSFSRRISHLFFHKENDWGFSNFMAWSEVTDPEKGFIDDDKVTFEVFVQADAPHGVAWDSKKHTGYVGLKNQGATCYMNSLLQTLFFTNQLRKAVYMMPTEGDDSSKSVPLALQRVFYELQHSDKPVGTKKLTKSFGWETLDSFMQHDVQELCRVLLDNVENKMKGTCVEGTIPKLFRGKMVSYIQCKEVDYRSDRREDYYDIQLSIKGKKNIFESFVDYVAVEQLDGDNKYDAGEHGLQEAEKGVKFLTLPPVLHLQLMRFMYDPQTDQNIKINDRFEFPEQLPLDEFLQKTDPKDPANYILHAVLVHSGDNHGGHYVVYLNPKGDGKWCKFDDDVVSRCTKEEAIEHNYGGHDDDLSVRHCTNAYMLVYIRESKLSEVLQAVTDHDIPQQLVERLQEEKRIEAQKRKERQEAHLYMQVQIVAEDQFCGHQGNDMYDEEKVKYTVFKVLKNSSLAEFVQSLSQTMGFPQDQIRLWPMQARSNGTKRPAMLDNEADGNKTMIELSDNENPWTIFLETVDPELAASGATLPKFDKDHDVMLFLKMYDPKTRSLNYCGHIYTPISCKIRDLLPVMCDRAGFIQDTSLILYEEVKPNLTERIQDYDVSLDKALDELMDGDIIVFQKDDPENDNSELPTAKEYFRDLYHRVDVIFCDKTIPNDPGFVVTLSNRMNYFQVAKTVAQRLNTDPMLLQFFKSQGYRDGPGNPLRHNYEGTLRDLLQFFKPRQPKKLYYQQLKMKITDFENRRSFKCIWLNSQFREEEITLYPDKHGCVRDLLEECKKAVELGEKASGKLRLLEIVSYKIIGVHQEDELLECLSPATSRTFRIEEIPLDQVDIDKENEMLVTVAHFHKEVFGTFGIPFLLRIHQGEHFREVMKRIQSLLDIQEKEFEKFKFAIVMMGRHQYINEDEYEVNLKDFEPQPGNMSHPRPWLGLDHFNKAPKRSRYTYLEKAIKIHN
# Chain of UniProt Q9NUU6 (Q9NUU6 whole entry): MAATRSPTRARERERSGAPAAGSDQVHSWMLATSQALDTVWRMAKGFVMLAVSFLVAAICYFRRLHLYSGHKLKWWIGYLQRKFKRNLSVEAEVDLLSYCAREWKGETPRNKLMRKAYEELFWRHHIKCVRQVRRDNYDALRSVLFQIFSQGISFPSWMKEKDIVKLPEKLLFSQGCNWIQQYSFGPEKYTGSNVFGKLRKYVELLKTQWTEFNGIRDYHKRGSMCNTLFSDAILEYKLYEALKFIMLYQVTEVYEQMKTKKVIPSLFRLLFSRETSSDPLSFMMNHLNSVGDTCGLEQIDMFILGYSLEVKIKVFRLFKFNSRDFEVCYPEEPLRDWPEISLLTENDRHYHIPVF
# Chain of UniProt O00487 (O00487 whole entry): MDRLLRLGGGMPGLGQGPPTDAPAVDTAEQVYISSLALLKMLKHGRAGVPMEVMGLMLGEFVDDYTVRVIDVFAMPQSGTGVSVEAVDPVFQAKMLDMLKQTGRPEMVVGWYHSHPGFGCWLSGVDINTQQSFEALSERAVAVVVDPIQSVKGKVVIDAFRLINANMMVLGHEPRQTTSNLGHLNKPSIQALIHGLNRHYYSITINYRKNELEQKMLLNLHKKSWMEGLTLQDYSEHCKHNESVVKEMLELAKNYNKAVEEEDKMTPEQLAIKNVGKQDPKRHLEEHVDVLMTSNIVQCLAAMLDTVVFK
# Chain of UniProt Q9P2H5 (Q9P2H5 whole entry): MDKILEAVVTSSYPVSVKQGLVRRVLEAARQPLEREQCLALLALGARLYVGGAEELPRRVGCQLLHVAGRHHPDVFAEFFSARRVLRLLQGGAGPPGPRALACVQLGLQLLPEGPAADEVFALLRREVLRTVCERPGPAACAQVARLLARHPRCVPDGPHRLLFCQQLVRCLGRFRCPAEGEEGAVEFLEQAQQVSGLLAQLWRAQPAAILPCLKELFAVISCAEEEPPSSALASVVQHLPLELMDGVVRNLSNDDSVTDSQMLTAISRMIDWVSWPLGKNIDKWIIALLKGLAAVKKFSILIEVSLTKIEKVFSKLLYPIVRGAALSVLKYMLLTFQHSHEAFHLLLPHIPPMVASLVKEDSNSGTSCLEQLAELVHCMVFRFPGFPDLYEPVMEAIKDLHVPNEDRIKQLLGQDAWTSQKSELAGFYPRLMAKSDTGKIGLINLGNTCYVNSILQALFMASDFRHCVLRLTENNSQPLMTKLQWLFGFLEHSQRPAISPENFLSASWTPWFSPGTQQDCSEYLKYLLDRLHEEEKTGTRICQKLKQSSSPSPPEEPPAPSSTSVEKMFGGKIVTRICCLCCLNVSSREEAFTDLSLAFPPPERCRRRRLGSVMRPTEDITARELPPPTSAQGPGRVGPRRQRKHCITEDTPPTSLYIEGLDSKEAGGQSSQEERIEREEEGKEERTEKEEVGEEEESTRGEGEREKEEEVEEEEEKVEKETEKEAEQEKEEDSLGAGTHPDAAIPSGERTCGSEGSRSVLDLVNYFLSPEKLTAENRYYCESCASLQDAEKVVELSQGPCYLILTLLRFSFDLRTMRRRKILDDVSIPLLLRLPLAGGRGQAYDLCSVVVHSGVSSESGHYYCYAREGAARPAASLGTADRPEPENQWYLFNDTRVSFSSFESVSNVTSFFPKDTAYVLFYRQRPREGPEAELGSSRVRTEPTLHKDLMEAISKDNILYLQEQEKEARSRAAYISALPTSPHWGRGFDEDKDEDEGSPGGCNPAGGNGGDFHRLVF
# Chain of UniProt P62068 (P62068 whole entry): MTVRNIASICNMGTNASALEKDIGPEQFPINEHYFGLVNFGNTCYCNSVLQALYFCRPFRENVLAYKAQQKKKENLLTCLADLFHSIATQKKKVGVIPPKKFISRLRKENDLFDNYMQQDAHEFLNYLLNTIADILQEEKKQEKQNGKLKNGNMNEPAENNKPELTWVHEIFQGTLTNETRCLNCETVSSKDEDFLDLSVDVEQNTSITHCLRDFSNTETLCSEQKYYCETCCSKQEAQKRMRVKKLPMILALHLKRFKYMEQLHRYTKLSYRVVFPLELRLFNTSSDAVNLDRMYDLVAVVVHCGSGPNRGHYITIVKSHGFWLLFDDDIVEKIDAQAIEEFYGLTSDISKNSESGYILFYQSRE
# Chain of UniProt Q70EL1 (Q70EL1 whole entry): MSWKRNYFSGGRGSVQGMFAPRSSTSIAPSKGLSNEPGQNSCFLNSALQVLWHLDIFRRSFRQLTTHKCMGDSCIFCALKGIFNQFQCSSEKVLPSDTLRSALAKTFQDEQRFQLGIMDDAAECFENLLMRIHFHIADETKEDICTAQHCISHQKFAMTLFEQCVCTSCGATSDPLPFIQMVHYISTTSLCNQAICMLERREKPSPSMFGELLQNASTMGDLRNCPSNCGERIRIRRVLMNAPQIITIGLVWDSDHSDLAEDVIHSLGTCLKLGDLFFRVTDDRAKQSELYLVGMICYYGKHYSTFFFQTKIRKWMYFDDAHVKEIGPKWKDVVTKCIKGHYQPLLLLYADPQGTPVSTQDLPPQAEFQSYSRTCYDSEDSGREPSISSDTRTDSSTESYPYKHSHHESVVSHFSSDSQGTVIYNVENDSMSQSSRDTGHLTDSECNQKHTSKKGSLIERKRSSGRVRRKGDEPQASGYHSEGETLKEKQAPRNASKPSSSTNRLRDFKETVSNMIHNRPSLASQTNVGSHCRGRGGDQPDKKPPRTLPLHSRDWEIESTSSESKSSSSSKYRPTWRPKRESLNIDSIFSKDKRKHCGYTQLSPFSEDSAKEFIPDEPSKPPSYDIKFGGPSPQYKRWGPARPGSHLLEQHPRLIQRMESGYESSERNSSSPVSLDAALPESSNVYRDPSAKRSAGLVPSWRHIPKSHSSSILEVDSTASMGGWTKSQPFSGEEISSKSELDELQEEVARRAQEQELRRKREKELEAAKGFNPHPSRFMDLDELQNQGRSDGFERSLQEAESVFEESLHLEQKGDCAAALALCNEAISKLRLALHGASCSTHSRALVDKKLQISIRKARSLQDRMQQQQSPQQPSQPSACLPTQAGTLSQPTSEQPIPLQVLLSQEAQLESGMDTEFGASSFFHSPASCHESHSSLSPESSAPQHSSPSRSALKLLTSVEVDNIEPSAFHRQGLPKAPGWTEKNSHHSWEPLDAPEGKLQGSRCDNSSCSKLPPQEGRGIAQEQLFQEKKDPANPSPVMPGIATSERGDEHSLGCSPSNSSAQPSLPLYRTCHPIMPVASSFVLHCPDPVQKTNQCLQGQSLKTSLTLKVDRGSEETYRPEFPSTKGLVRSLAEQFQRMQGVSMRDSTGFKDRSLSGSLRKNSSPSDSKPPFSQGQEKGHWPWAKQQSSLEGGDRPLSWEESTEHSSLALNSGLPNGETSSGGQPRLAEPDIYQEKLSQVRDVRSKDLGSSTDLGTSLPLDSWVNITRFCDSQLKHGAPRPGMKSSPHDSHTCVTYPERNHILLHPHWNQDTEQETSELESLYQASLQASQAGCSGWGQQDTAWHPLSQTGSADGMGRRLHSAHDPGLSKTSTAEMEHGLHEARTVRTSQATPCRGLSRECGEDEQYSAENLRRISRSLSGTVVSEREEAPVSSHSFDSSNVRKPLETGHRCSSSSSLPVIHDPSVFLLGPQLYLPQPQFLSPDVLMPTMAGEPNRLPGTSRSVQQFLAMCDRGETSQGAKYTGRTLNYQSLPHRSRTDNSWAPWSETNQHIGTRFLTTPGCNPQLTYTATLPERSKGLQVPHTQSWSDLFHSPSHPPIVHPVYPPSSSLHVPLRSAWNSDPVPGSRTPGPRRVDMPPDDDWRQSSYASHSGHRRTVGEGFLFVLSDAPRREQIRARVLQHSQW
# Chain of UniProt P15374 (P15374 whole entry): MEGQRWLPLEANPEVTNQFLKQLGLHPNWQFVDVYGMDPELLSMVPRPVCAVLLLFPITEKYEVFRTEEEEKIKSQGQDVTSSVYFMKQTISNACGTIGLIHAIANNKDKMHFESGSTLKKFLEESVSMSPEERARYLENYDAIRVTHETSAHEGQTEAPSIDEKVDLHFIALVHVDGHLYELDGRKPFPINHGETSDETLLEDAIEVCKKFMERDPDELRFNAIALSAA
Target,log2 ratio of Biotin-Ahx-Ub-VS probe labelling ([1]; compound concentration: 50uM),log2 ratio of Biotin-Ahx-Ub-VS probe labelling ([1]; compound concentration: 200uM),log2 ratio of Biotin-Ahx-Ub-VS probe labelling ([2]; compound concentration: 50uM),log2 ratio of Biotin-Ahx-Ub-VS probe labelling ([2]; compound concentration: 200uM),log2 ratio of Biotin-Ahx-Ub-VS probe labelling ([3]; compound concentration: 50uM),log2 ratio of Biotin-Ahx-Ub-VS probe labelling ([3]; compound concentration: 200uM),log2 ratio of Biotin-Ahx-Ub-VS probe labelling ([4]; compound concentration: 50uM),log2 ratio of Biotin-Ahx-Ub-VS probe labelling ([4]; compound concentration: 200uM),log2 ratio of Biotin-Ahx-Ub-VS probe labelling ([5]; compound concentration: 50uM),log2 ratio of Biotin-Ahx-Ub-VS probe labelling ([5]; compound concentration: 200uM)
UniProt Q5T2D3,-0.177,0.0818,-0.361,-0.177,-0.0329,-0.156,-0.0344,-0.199,-0.00755,-0.416
EIF3F (UniProt O00303),-0.228,0.0219,-0.17,0.0998,-0.0176,0.00311,-0.292,0.0431,0.028,0.0109
ATXN3 (UniProt P54252),-0.0534,-0.164,-0.0955,-0.25,0.24,-0.293,-0.316,-0.596,-0.648,-2.72 (active)
OTUD7B (UniProt Q6GQQ9),-4.5 (active),-5.65 (active),-2.75 (active),-5.2 (active),-3.62 (active),-5.08 (active),-5.19 (active),-5.13 (active),-0.187,-1.57 (active)
USP36 (UniProt Q9P275),0.0611,0.171,-0.00761,-0.088,0.158,0.1,-0.0619,-0.0962,-0.181,-0.183
USP10 (UniProt Q14694),-0.107,0.139,-0.314,-0.0917,-0.0829,0.0327,-0.162,0.0178,-0.0782,-0.162
FAM105A (UniProt Q9NUU6),-0.0884,-0.0754,-0.148,-0.0677,0.0795,-0.0897,0.0155,-0.0104,0.239,-0.443
USP14 (UniProt P54578),-0.364,0.154,-0.397,-0.0189,-0.186,-0.179,0.115,-0.537,0.108,-0.424
USP7 (UniProt Q93009),-0.0886,-0.205,-0.182,-0.301,0.0569,-0.25,0.0324,-0.432,-0.507,-1.83 (active)
USP15 (UniProt Q9Y4E8),-0.0996,-0.0168,-0.328,-0.255,0.00954,-0.189,-0.0873,-0.249,-0.441,-1.58 (active)
USP8 (UniProt P40818),-0.193,-0.0275,-0.286,-0.268,0.0453,-0.166,-0.0844,-0.245,-0.136,-0.61
USP24 (UniProt Q9UPU5),-0.0627,-0.259,-0.0337,-0.691,0.0214,-0.445,0.184,-0.614,-0.726,-2.07 (active)
MINDY4 (UniProt Q4G0A6),0.639,-0.0583,-0.0698,0.0712,0.832,-0.691,0.216,0.204,0.258,0.516
YOD1 (UniProt Q5VVQ6),-0.158,0.159,-0.167,-0.318,0.161,-0.174,0.362,-0.265,0.0837,-0.394
VCPIP1 (UniProt Q96JH7),-0.592,-1.1 (active),-0.668,-0.836,-0.427,-1.2 (active),-0.287,-0.962,-0.145,-0.737
USP22 (UniProt Q9UPT9),-0.085,-0.0777,-0.0691,-0.277,0.136,-0.123,0.101,-0.302,-0.16,-0.168
COPS5 (UniProt Q92905),-0.103,0.0648,-0.403,-0.0328,-0.0481,0.169,-0.289,-0.229,-0.304,0.0806
UniProt P51784,0.0554,0.032,-0.0759,-0.235,0.214,-0.104,0.124,-0.322,0.0256,-1.01 (active)
ALG13 (UniProt Q9NP73),0.298,0.114,0.599,0.0386,0.273,-0.0598,0.244,0.344,0.0824,0.24
USP12 (UniProt O75317),-0.289,-0.199,-0.354,-0.202,-0.191,-0.363,-0.253,-0.148,-0.289,-1.16 (active)
UCHL5 (UniProt Q9Y5K5),-0.182,-0.0853,-0.308,-0.472,0.0503,-0.365,-0.0983,-0.443,-0.226,-1.37 (active)
OTUD6B (UniProt Q8N6M0),-0.12,-0.0737,-0.248,-0.361,0.0363,-0.296,-0.00611,-0.364,-0.105,-1.28 (active)
USP39 (UniProt Q53GS9),-0.167,-0.109,-0.269,-0.2,-0.0242,-0.138,0.0198,-0.0406,0.0915,-0.109
PRPF8 (UniProt Q6P2Q9),-0.0294,-0.0682,-0.217,-0.0207,0.0298,-0.0215,0.0787,-0.0553,-0.0417,-0.137

Target,log2 ratio of Biotin-Ahx-Ub-VS probe labelling ([1]; compound concentration: 50uM),log2 ratio of Biotin-Ahx-Ub-VS probe labelling ([1]; compound concentration: 200uM),log2 ratio of Biotin-Ahx-Ub-VS probe labelling ([2]; compound concentration: 50uM),log2 ratio of Biotin-Ahx-Ub-VS probe labelling ([2]; compound concentration: 200uM),log2 ratio of Biotin-Ahx-Ub-VS probe labelling ([3]; compound concentration: 50uM),log2 ratio of Biotin-Ahx-Ub-VS probe labelling ([3]; compound concentration: 200uM),log2 ratio of Biotin-Ahx-Ub-VS probe labelling ([4]; compound concentration: 50uM),log2 ratio of Biotin-Ahx-Ub-VS probe labelling ([4]; compound concentration: 200uM),log2 ratio of Biotin-Ahx-Ub-VS probe labelling ([5]; compound concentration: 50uM),log2 ratio of Biotin-Ahx-Ub-VS probe labelling ([5]; compound concentration: 200uM)
USP34 (UniProt Q70CQ2),-0.752,-0.268,0.178,0.0865,-0.0836,-0.557,-0.0266,0.046,-0.25,-0.554
USP19 (UniProt O94966),-0.205,-0.219,-0.252,-0.38,-0.00658,-0.393,-0.0565,-0.411,-1.25 (active),-3.86 (active)
USP54 (UniProt Q70EL1),-0.548,0.0905,0.326,0.176,0.0467,0.0947,-1.58 (active),-0.206,-0.663,0.547
USP5 (UniProt P45974),0.0451,0.134,0.0362,-0.0604,0.236,-0.0467,0.0744,-0.095,0.22,-0.287
OTUD4 (UniProt Q01804),-1.22 (active),-1.53 (active),-0.449,-1.11 (active),-1.2 (active),-1.84 (active),-1.48 (active),-1.79 (active),-0.0534,-0.739
BAP1 (UniProt Q92560),-0.474,-1.23 (active),-1.05 (active),-2.38 (active),-0.619,-2.44 (active),-0.684,-1.69 (active),-0.262,-1.91 (active)
USP25 (UniProt Q9UHP3),-0.808,0.0737,0.221,0.509,-0.0574,-0.126,-0.809,-1.97 (active),0.382,-1.03
EIF3H (UniProt O15372),-0.0316,-0.379,-0.141,-0.0932,-0.0985,-0.00068,-0.109,0.0728,0.0328,-0.126
USP16 (UniProt Q9Y5T5),-0.384,-0.472,-0.353,-0.626,-0.00515,-0.114,0.221,0.339,-0.277,-0.62
USP48 (UniProt Q86UV5),0.13,0.0439,-0.0252,-0.167,0.207,-0.0233,-0.00252,-0.144,-0.0747,-0.125
USP4 (UniProt Q13107),0.337,-0.155,-0.21,0.596,-0.0317,-0.104,-0.54,-0.195,-0.32,0.659
UniProt Q70EL2,0.0142,-0.673,-0.00989,-0.0714,0.0879,0.0524,0.0625,-0.323,-0.414,-0.995
USP42 (UniProt Q9H9J4),0.113,0.286,-0.00469,0.132,0.137,0.26,-0.0967,0.0714,-0.0766,0.241
UniProt Q8TE49,-1.68 (active),-2.58 (active),-0.472,-2.17 (active),-0.368,-2.26 (active),-2.07 (active),-2.92 (active),-0.151,-1.37 (active)
UniProt Q9UGI0,-0.0757,-0.346,-0.41,-0.0672,-0.265,-0.226,-0.182,-0.337,-0.0659,-0.664
USP46 (UniProt P62068),-0.0934,-0.257,-0.229,-0.251,-0.017,-0.304,-0.00597,-0.413,-0.241,-1.72 (active)
USP28 (UniProt Q96RU2),-0.263,-0.626,-0.164,-0.586,-0.108,-0.622,-0.259,-0.947,-0.134,-1.12 (active)
OTUB1 (UniProt Q96FW1),-0.212,-0.0215,-0.31,-0.319,0.00122,-0.246,0.0292,-0.0965,0.0783,-0.137
UniProt Q9P2H5,-0.0608,0.0712,-0.42,-0.205,0.0602,-0.0405,-0.178,-0.0371,-0.262,-1.08 (active)
UCHL1 (UniProt P09936),-0.0609,0.151,-0.516,-0.228,0.0655,-0.146,-0.0596,-0.223,0.0885,-0.474
USP9X (UniProt Q93008),-0.0287,-0.0252,-0.131,-0.237,0.0883,-0.151,0.0465,-0.214,-0.231,-1.53 (active)
UniProt O00487,-0.451,-0.117,-0.207,0.0311,0.124,-0.15,-0.0195,-0.0757,0.285,0.135
UCHL3 (UniProt P15374),-0.203,0.0177,-0.519,-0.27,-0.0871,-0.294,-0.224,-0.372,-1.23 (active),-4.19 (active)
PSMD7 (UniProt P51665),-5.4,-0.933,-1.46,0.606,0.408,0.0589,1.77,0.0535,-0.177,-1.73
